# Test results as given in the supplement of paper PMC8728848.
# About 410 targets per protein were measured; listed, in parts, are those with the strongest signals and a random draw of the rest.
# B1: CLECb-Precomplexed (Mus musculus), P43025 (protein)
# chain: MAKNGLVLCILVVSLLLDQTDGYPSRMKARKHSKRRVKAKDDDLKSQVEKLWREVNALKEMQALQTVCLRGTKVHKKCYLASEGLKHYHEANEDCISKGGTLVVPRNSDEINALRDYGKRSLPGVNDFWLGINDMVTEGKFLDVHGFAVSFLNWDRAQPSGGKRENCVLFSQSAQGKWSDEACRSSKRYICEFIIPTRTRPLEQKLISEEDLAANDILDYKDDDDKV
# Key:
# Assay in all cases: glycan array binding signal (z-score within array); higher = stronger binding
# Conditions in all cases: glycan notation: IUPAC condensed, linker removed
# [1] = biological target: Fuc(a1-2)Gal(b1-3)GlcNAc6S
# In short: (§1)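 The binding signal is a Z-score computed within each array. Data were drawn from 3228 arrays in the Consortium for Functional Glycomics database, restricted to those with a known protein sequence. Scores were averaged over arrays of the same protein sequence at different concentrations or buffers, and over linkers, and negative values can be taken as non-binding.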
# [2] = biological target: Fuc(a1-2)Gal(b1-4)GlcNAc(b1-2)Man(a1-3)[Fuc(a1-2)Gal(b1-4)GlcNAc(b1-2)Man(a1-6)]Man(b1-4)GlcNAc(b1-4)GlcNAc
# In short: as §1
# [3] = biological target: Fuc(a1-2)Gal6S(b1-3)GlcNAc
# In short: as §1
# [4] = biological target: Fuc(a1-2)[GalNAc(a1-3)]Gal(b1-4)Glc
# In short: as §1
# [5] = biological target: Fuc(a1-2)[GalNAc(a1-3)]Gal(b1-4)GlcNAc(b1-2)Man(a1-3)[Fuc(a1-2)[GalNAc(a1-3)]Gal(b1-4)GlcNAc(b1-2)Man(a1-6)]Man(b1-4)GlcNAc(b1-4)GlcNAc
# In short: as §1
# [6] = biological target: Fuc(a1-2)[GalNAc(b1-3)]Gal
# In short: as §1
# [7] = biological target: Fuc(a1-3)[Gal(b1-4)]GlcNAc
# In short: as §1
# [8] = biological target: Fuc(a1-3)[Gal(b1-4)]GlcNAc(b1-6)[Gal(b1-3)GlcNAc(b1-3)]Gal(b1-4)Glc
# In short: as §1
# [9] = biological target: Fuc(a1-3)[Gal3S(b1-4)]GlcNAc6S
# In short: as §1
# [10] = biological target: Gal(a1-3)Gal(b1-3)GlcNAc(b1-3)GalNAc
# In short: as §1
# [11] = biological target: Gal(a1-3)Gal(b1-3)[Fuc(a1-4)]GlcNAc(b1-2)Man(a1-3)[Gal(a1-3)Gal(b1-3)[Fuc(a1-4)]GlcNAc(b1-2)Man(a1-6)]Man(b1-4)GlcNAc(b1-4)GlcNAc
# In short: as §1
# Gal(a1-3)GalNAc = biological target: Gal(a1-3)GalNAc
# In short: as §1
# [12] = biological target: Gal(b1-3)GlcNAc(b1-3)Gal(b1-3)GlcNAc
# In short: as §1
# [13] = biological target: Gal(b1-3)GlcNAc(b1-3)Gal(b1-4)GlcNAc(b1-2)Man(a1-3)[Gal(b1-3)GlcNAc(b1-3)Gal(b1-4)GlcNAc(b1-2)Man(a1-6)]Man(b1-4)GlcNAc(b1-4)GlcNAc
# In short: as §1
# [14] = biological target: Gal(b1-3)GlcNAc(b1-6)[Gal(b1-3)]GalNAc
# In short: as §1
# [15] = biological target: Gal(b1-3)[Fuc(a1-4)]GlcNAc(b1-2)Man
# In short: as §1
# [16] = biological target: Gal(b1-3)[Fuc(a1-4)]GlcNAc(b1-2)Man(a1-3)[Gal(b1-3)[Fuc(a1-4)]GlcNAc(b1-2)Man(a1-6)]Man(b1-4)GlcNAc(b1-4)[Fuc(a1-6)]GlcNAc
# In short: as §1
# [17] = biological target: Gal(b1-3)[Fuc(a1-4)]GlcNAc(b1-3)Gal(b1-3)[Fuc(a1-4)]GlcNAc
# In short: as §1
# [18] = biological target: Gal(b1-4)GlcNAc(b1-2)Man(a1-3)[GlcNAc(b1-2)Man(a1-6)]Man(b1-4)GlcNAc(b1-4)GlcNAc
# In short: as §1
# [19] = biological target: Gal(b1-4)GlcNAc(b1-2)[Gal(b1-4)GlcNAc(b1-6)]Man(a1-6)[Gal(b1-4)GlcNAc(b1-2)Man(a1-3)]Man(b1-4)GlcNAc(b1-4)GlcNAc
# In short: as §1
# [20] = biological target: Gal(b1-4)GlcNAc(b1-3)Gal(b1-4)Glc
# In short: as §1
# [21] = biological target: Gal(b1-4)GlcNAc(b1-3)Gal(b1-4)GlcNAc(b1-2)Man(a1-3)[Gal(b1-4)GlcNAc(b1-3)Gal(b1-4)GlcNAc(b1-2)Man(a1-6)]Man(b1-4)GlcNAc(b1-4)GlcNAc
# In short: as §1
# [22] = biological target: Gal(b1-4)GlcNAc(b1-3)Gal(b1-4)GlcNAc(b1-3)Gal(b1-4)GlcNAc(b1-2)[Gal(b1-4)GlcNAc(b1-3)Gal(b1-4)GlcNAc(b1-3)Gal(b1-4)GlcNAc(b1-6)]Man(a1-6)[Gal(b1-4)GlcNAc(b1-3)Gal(b1-4)GlcNAc(b1-3)Gal(b1-4)GlcNAc(b1-2)Man(a1-3)]Man(b1-4)GlcNAc(b1-4)[Fuc(a1-6)]GlcNAc
# In short: as §1
# [23] = biological target: Gal(b1-4)GlcNAc(b1-3)Gal(b1-4)GlcNAc(b1-3)Gal(b1-4)GlcNAc(b1-3)Gal(b1-4)GlcNAc(b1-3)Gal(b1-4)GlcNAc(b1-2)Man(a1-3)[Gal(b1-4)GlcNAc(b1-3)Gal(b1-4)GlcNAc(b1-3)Gal(b1-4)GlcNAc(b1-3)Gal(b1-4)GlcNAc(b1-3)Gal(b1-4)GlcNAc(b1-2)Man(a1-6)]Man(b1-4)GlcNAc(b1-4)GlcNAc
# In short: as §1
binder,measurement,setting,value
B1,glycan array binding signal (z-score),[1],-0.588
same,glycan array binding signal (z-score),[2],2.16
same,glycan array binding signal (z-score),[3],-0.377
same,glycan array binding signal (z-score),[4],-0.431
same,glycan array binding signal (z-score),[5],-0.336
same,glycan array binding signal (z-score),[6],-0.291
same,glycan array binding signal (z-score),[7],0.129
same,glycan array binding signal (z-score),[8],0.092
same,glycan array binding signal (z-score),[9],-0.231
same,glycan array binding signal (z-score),[10],0.142
same,glycan array binding signal (z-score),[11],9.55
same,glycan array binding signal (z-score),Gal(a1-3)GalNAc,-0.387
same,glycan array binding signal (z-score),[12],-0.229
same,glycan array binding signal (z-score),[13],0.774
same,glycan array binding signal (z-score),[14],-0.462
same,glycan array binding signal (z-score),[15],-0.166
same,glycan array binding signal (z-score),[16],2.08
same,glycan array binding signal (z-score),[17],0.004
same,glycan array binding signal (z-score),[18],-0.209
same,glycan array binding signal (z-score),[19],2.03
same,glycan array binding signal (z-score),[20],-0.229
same,glycan array binding signal (z-score),[21],2.63
same,glycan array binding signal (z-score),[22],3.07
same,glycan array binding signal (z-score),[23],2.1
